Compounds without any hit were thinned out: in the full panel of roughly 83,000, 20% have a hit.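 Step 1: grow cells in 96-well plates. Step 2: add test compound at a single concentration. Step 3: incubate 48 h. Step 4: record percent growth.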 A number with no mark means an inactive call. Activity calls are given as the source filed them. Rule for the calls: active = growth percent below 10; inactive = the rest.

Common to all, as to test: NCI-60 one-dose screen, 48 h (100 = growth as untreated, 0 = no growth, -100 = all killed)
Details in all cases: 10 µM unless noted

Test [1] has as its system NCI-H23 lung.
Test [2] deals with NCI-H226 lung.
Test [3] deals with NCI-H322M lung.
The test system of test [4] is HOP-62 NSCLC.
Test [5] relates to NCI-H460 lung.
Test [6] concerns HOP-92 NSCLC.
The subject of test [7] is NCI-H522 lung.
Test [8] deals with A549/ATCC NSCLC.
In test [9] the test system is 786-0 renal.
Test [10] has as its system COLO 205 colon.
The subject of test [11] is DU-145 prostate.
In test [12] the test system is K-562 leukemia.
Test [13] relates to MALME-3M melanoma.
Test [14] concerns MDA-MB-231 breast.
The subject of test [15] is RXF 393 renal.
Test [16] relates to SF-268 CNS.
Test [17] has as its system SF-295 CNS.
For test [18], the system named is SF-539 CNS.
Test [19] deals with UACC-257 melanoma.
Test [20] deals with M14 melanoma.

On to `Cc1cccc2c3c(sc12)C(c1ccc(F)cc1)C(C#N)=C(N)O3` (stereo not given), for which the growth was 21.3% in [1]; 26.1% in test [2]; 46.4% in [3]; 33.2% in test [4]; 3.07% (active) in [5]; 68.4% in test [6]. The growth in [7] was 13.6%; in test [8], 22.1%; in [9], 16.7%; in [10] it was -37.3% (active); in test [11], 7.98% (active); in test [12], 8.65% (active). For the same molecule, the growth in [13] was 73.8%; in [14], 26.9%; in test [15], 38.7%; in test [16], 27.8%; in test [17], 5.18% (active); in test [18] it was -15.3% (active). Further, the growth was 68.2% in test [19] and 10.4% in test [20].
Take `CCOC(=O)C1=C(N)Oc2c(sc3c(C)cccc23)C1c1ccc(F)cc1` (stereo not given): the growth in [1] was 20.1%; in test [2], 9.65% (active); in test [3] it was 51.5%; in test [4], 36.2%; in [5], 4.3% (active); in test [6], 91.7%. Besides, the growth in test [7] is 11.8%; in test [8], 20.1%; in test [9] it was 33.4%; in [10] it was -1.13% (active); in test [11] it was 12.1%; in test [12], 4.54% (active). Further, the growth in test [13] was 52.7%; in [14], 27.8%; in [15], -7.13% (active); in [16] it was 38.2%; in [17] it was 0.881% (active); in test [18] it was -1.53% (active). The growth was 59.2% in test [19] and 10.6% in test [20].
With `Cc1cccc(OCC(O)CN2CCN(c3ccc(Cl)cc3)CC2)c1` (stereo not given), the growth in [1] was 95.2%; in test [2], 112%; in [3] it was 125%; in test [4], 118%; in test [5], 108%; in test [6], 80%. Further, the growth was 109% in test [7]; 98.5% in [8]; 96.5% in [9]; 96.7% in [10]; 113% in test [11]; 96.9% in test [12]. For the same molecule, the growth in [13] is 153%; in test [14], 98.7%; in test [15], 118%; in test [16], 99.4%; in test [17] it was 94.5%; in [18], 104%. For the same molecule, the growth in [19] is 108%; in test [20] it was 94.7%.
`C#C[C@]1(O)CC[C@H]2[C@@H]3CC=C4c5sc(Nc6ccccc6)nc5CC[C@]4(C)[C@H]3CC[C@@]21C`: the growth in test [1] was 39.1%; in test [2], 62.7%; in test [3], 48%; in test [4] it was 35.5%; in test [5], 20.5%; in test [6] it was 53.4%. The growth is 43.3% in test [7]; 52.9% in test [8]; -36.5% (active) in test [9]; 10.1% in test [10]; 16.2% in [11]; 9.63% (active) in test [12]. Moreover, the growth in test [13] is 25.8%; in test [14] it was 27.7%; in test [15], -53.1% (active); in test [16], 24.3%; in test [17], -56.4% (active); in test [18] it was -51.1% (active). Further, the growth in test [19] was 30.4%; in test [20], 2.55% (active).
As to `O=C(COc1ccc(/C=C2\Cc3ccc(Cl)cc3C2=O)cc1)Nc1nc2ccccc2s1`, the growth was 95.5% in test [1]; 101% in test [2]; 134% in [3]; 98.2% in test [4]; 103% in [5]; 97% in test [6]. Further, the growth in test [7] was 96.7%; in [8] it was 99.5%; in [9] it was 103%; in [10] it was 116%; in test [11] it was 115%; in test [12], 86.4%. In addition, the growth in test [13] was 132%; in test [14], 96%; in test [15], 88.4%; in test [16] it was 112%; in [17], 108%; in test [18], 98.9%. Also, the figures for the growth in test [19] and in [20] were 105% and 103%, respectively.
With `O=C1CSC(c2c(Cl)cccc2Cl)N1c1nc(Cl)cc(=O)[nH]1` (stereo not given), the growth in [1] is 104%; in [2] it was 99.8%; in test [3], 177%; in [4] it was 95.8%; in [5], 101%; in test [6], 65%. Also, the growth is 75.8% in test [7]; 103% in test [8]; 90.7% in test [9]; 111% in [10]; 123% in test [11]; 93.2% in test [12]. Further, the growth in test [13] was 216%; in [14], 108%; in test [15] it was 113%; in test [16], 106%; in test [17], 91.3%; in test [18], 102%. Also, the growth in test [19] is 99.6%; in test [20], 106%.
`NCCCNc1nc2ccccc2c2c(=O)c3cc(F)cc(Cl)c3sc12`: the growth is 95.5% in test [1]; 88.9% in test [2]; 87.7% in test [3]; 92.6% in [4]; -74% (active) in test [5]; 70.4% in [6]. In addition, the growth in test [7] is 92.9%; in test [8] it was 79.1%; in test [9] it was 86.3%; in [10], 106%; in test [11], 64.1%; in test [12], -17.7% (active). Besides, the growth is 106% in test [13]; 51.4% in test [14]; 73.6% in [15]; 79.9% in [16]; 102% in [17]; 83% in test [18]. Besides, the growth in [19] was 114%; in test [20], 90.4%.
For `Cc1ccc(-c2nc(SCC(=O)Nc3nc(-c4ccc(Cl)cc4)cs3)[nH]c(=O)c2C#N)cc1`, the growth in [1] is 95.1%; in test [2], 89.5%; in [3], 101%; in test [4] it was 94%; in [5], 105%; in test [6], -13.3% (active). Also, the growth was 77.5% in test [7]; 86.7% in [8]; 93.2% in test [9]; 117% in test [10]; 103% in [11]; 97.1% in test [12]. The growth is 109% in [13]; 110% in test [14]; 114% in test [15]; 98.1% in test [16]; 101% in [17]; 117% in test [18]. Moreover, the growth in test [19] was 88%; in [20], 91.7%.
